Screening data from PubChem BioAssay.
Casp1 inh = qHTS Assay for Allosteric/Competitive Inhibitors of Caspase-1. Potency, µM (top dose mostly 57.5 µM), for inactives: at the highest dose activity change, negative = inhibition, actives largely listed as inhibitors. Caspase-1 enzyme, Ac-WEHD-AFC fluorogenic rate. hit rate 0.03% among 75,000;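 also: plate controls were vehicle for no effect and no substrate for full effect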
ALOX15 inhib = qHTS Assay for Inhibitors of 15-hLO (15-human lipoxygenase); Polyunsaturated fatty acid lipoxygenase ALOX15 (Homo sapiens), P16050; purified 15hLO-1, xylenol orange hydroperoxide absorbance; Potency, µM (highest dose often 57.1 µM), for inactives: at the top dose activity change, negative = inhibition, most hits filed as inhibitors; hit rate 1.4% among 74,000; also: % is scaled to controls: 0 for no effect and ±100 for the full control effect; nearly all actives have a fitted effect of over 55% in size
Target sequence (P16050 whole entry, looked up): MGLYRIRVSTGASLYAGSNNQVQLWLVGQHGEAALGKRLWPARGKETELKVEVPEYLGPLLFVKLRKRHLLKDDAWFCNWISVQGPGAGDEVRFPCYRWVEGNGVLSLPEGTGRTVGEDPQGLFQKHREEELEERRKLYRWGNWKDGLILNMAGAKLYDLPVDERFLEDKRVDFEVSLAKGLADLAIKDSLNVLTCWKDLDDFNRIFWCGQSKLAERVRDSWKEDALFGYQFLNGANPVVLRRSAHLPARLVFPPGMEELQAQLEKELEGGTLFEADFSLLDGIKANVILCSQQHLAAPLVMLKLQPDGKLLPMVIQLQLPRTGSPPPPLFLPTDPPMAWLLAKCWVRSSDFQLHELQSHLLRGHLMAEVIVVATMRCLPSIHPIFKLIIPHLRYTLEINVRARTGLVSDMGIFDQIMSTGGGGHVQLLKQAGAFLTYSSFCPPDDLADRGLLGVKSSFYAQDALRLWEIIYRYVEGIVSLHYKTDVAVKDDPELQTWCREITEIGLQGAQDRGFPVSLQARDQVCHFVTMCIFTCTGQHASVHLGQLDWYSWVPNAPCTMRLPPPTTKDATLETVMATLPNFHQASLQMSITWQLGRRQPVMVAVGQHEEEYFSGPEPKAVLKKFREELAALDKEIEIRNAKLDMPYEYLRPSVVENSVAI
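Purified human 15hLO-1 (40 nM) in 25 mM Hepes pH 7.5, 0.01% Triton X-100, preincubated 15 min RT with compound, then 50 uM arachidonic acid for 6 min. Hydroperoxide read by ferrous/xylenol orange, 30 min; 573/405 nm absorbance ratio gave progress.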
ERK AVP inh = qHTS Assay for Inhibitors of the ERK Signaling Pathway using a Homogeneous Screening Assay | HEK293-V1b, vasopressin-stimulated pERK AlphaScreen | Potency, µM (highest dose often 57.5 µM), inactives show top-dose activity, negative = inhibition, actives largely listed as inhibitors | hit rate 0.99% among 72,000; also: % is scaled to controls: 0 for no effect and ±100 for the full control effect; nearly all actives have a fitted effect of over 55% in size
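qHTS, compounds titrated on V1b-expressing HEK293 cells. Preincubation 30 min at 37C, vasopressin 25 nM for 5 min, lysis 10 min, bead incubation 5 hr at room temperature.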
Casp7 inh = qHTS Assay for Allosteric/Competitive Inhibitors of Caspase-7 | P55210 | recombinant caspase-7, Ac-DEVD-AFC fluorescence rate | Potency, µM (doses to about 57.5 µM), inactives show at the highest dose activity change, negative = inhibition, most hits filed as inhibitors | hit rate 0.02% among 75,000 | AID 889, 2007; active = well fitted inhibition curve with a large enough effect in the main read-out, with a control signal flat, not every such curve was filed as active; inconclusive = small, poorly fitted or top-dose-only effect, or a change in a side signal; also: % of control where 0% means no effect
Tau filament bind = qHTS Assay for Tau Filament Binding | recombinant tau filaments, thioflavin S fluorescence, 15 h; filaments grown with octadecylsulfate alongside compound | Potency, µM (top dose mostly 57.1 µM), for inactives: at the top dose activity change, negative = inhibition | hit rate 2% among 71,000;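 also: % is scaled to controls: 0 for no effect and ±100 for the full control effect; actives lower thioflavin S fluorescence by blocking filaments or displacing dye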
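Thioflavine S fluorescence (ex 450, em 510 nm) reports filaments formed from 1 uM human tau plus 30 uM ODS over 15 h at 37 C (10 mM HEPES pH 7.4, 100 mM NaCl, 5 mM DTT); compounds displacing dye or blocking filaments lower signal.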
* marks the source's active call; other numbers are inactive results; ! = not confirmed by another sample; [ ] = remark or other dose. This is a sample that favours compounds with a hit; in the whole collection about 3.9% have one here. Unless noted, calls follow the shape of the dose curve; as a rule, active = well fitted curve in the direction sought with a large enough effect; inconclusive = small, poorly fitted or top-dose-only effect, or another doubt; inactive = no such curve, though single readings can be large; an effect the other way counts as inactive or inconclusive. Potency is read from the fitted curve at half-maximal effect.

For CN(C)c1ccc(N/C=C/C(=O)c2ccccc2)cc1 the results were Casp1 inh -6%, ALOX15 inhib inconclusive, ERK AVP inh inconclusive, Casp7 inh -4% and Tau filament bind 16µM*.
Cc1ncc(CSC(=N)N)n1Cc1ccccc1 was read as Casp1 inh 1%[11.5 µM], ALOX15 inhib 0%[11.4 µM], ERK AVP inh -23%[11.5 µM], Casp7 inh 0%[11.5 µM] and Tau filament bind 4%[11.4 µM].
CC(C)=CCC/C(C)=C/CO was read as Casp1 inh -1%[11.5 µM], ALOX15 inhib 7.9µM*!, ERK AVP inh -15%[11.5 µM], Casp7 inh 2%[11.5 µM] and Tau filament bind 10%[11.4 µM].
CCOc1ccc2[nH]c(=O)c(=O)[nH]c2c1 was read as Casp1 inh -2%, ALOX15 inhib 2%, ERK AVP inh -13%, Casp7 inh -10% and Tau filament bind 10µM*.
`COc1cc(Sc2ccc(C)cc2)c(OC)cc1N` gave Casp1 inh -2%, ALOX15 inhib inconclusive, ERK AVP inh inconclusive, Casp7 inh -3% and Tau filament bind 25µM*.
Screening O=C(c1ccccc1)c1ccc(OCC(O)CN2CCCCC2)cc1 (configuration not stated) returned Casp1 inh 0%, ALOX15 inhib -1%, ERK AVP inh -5%, Casp7 inh -1% and Tau filament bind 6%.
CN(C)C(=O)c1ccc(-c2cc(NCc3cccnc3)ncn2)cc1 was read as Casp1 inh -2%, ALOX15 inhib 30%, ERK AVP inh -2%, Casp7 inh -1% and Tau filament bind -2%.
Screening CCCOc1ccccc1-c1nc2n[nH]nc2c(=O)[nH]1 returned Casp1 inh -6%, ALOX15 inhib 16µM*!, ERK AVP inh -17%, Casp7 inh -8% and Tau filament bind inconclusive.
For COc1ccccc1/C=c1\sc2nc(-c3cccs3)nn2c1=O the results were Casp1 inh -1%, ALOX15 inhib -1%, ERK AVP inh -20%, Casp7 inh -2% and Tau filament bind -23%.
For CC1CCC(C(=O)O)([C@H](Br)C(=O)O)CC1 (some centres not stated) the results were Casp1 inh -2%[11.5 µM], ALOX15 inhib -4%[11.4 µM], ERK AVP inh 8%[11.5 µM], Casp7 inh 2%[11.5 µM] and Tau filament bind 11%[11.4 µM].
CN(Cc1ccccc1)c1nc2c(c(=O)[nH]c(=O)n2C)n1CCOc1ccccc1 was read as Casp1 inh 0%, ALOX15 inhib inconclusive, ERK AVP inh 13µM*, Casp7 inh 1% and Tau filament bind -7%.
Screening COc1cc(OC)cc([C@H](CNc2ncnc3c2ncn3[C@@H]2O[C@@H](CO)[C@H](O)[C@@H]2O)c2ccccc2C)c1 returned Tau filament bind -2%.
For O=S(=O)(NCC1CC1)c1cccc(S(=O)(=O)N2CCCC2)c1 the results were Casp1 inh 1%, ALOX15 inhib 3%, ERK AVP inh 12%, Casp7 inh 4% and Tau filament bind 3%.
COC(=O)Cc1c(C)c2ccc(OC(=O)c3ccco3)cc2oc1=O was read as ALOX15 inhib -4%, ERK AVP inh 4µM*, Casp7 inh inconclusive and Tau filament bind -2%.
For CN1CCN(C(=O)CSc2nc(-c3cccs3)cc(-c3cccs3)c2C#N)CC1 the results were Casp1 inh -7%, ALOX15 inhib 16µM*, ERK AVP inh -11%, Casp7 inh -9% and Tau filament bind 7.9µM*.
`COc1ncc2nc(-c3cn(C)c4ccccc34)c(=O)n(CCc3ccccc3)c2n1` gave ALOX15 inhib 0%, ERK AVP inh 7%, Casp7 inh inconclusive and Tau filament bind 183%.
Screening Cc1ccc(CCNC(=O)C2CCCN2S(=O)(=O)c2ccc3c(c2)CCC(=O)N3)cc1 (configuration not stated) returned Casp1 inh 1%, ALOX15 inhib -5%, ERK AVP inh -3%, Casp7 inh -3% and Tau filament bind -22%.
Screening CC1=NN(c2ccccc2)C(=O)[C@@H]1N=Nc1ccc(S(N)(=O)=O)cc1 returned Casp1 inh 2%[11.5 µM], ALOX15 inhib 4%[11.4 µM], ERK AVP inh 4%[11.5 µM], Casp7 inh -1%[11.5 µM] and Tau filament bind 4µM*.
O=c1cc(-c2cccc(O)c2)oc2cc(O)ccc12 was read as Casp1 inh -5%, ALOX15 inhib 2%[25.6 µM], ERK AVP inh -1%, Casp7 inh -10% and Tau filament bind -2%.
Screening c1ccc(-c2ccc(N3CC[C@@]4(CCCNC4)C3)cc2)cc1 returned Casp1 inh -1%, ALOX15 inhib -25%, ERK AVP inh -11%, Casp7 inh -1% and Tau filament bind -2%.
For COc1ccc(NCc2nnc(SCC(=O)Nc3cccc(C)c3)o2)cc1 the results were Casp1 inh 0%, ALOX15 inhib -1%, ERK AVP inh 9%, Casp7 inh -1% and Tau filament bind 16µM*.
`CCSc1sccc1C1C(C#N)=C(N)N(c2cccnc2)C2=C1C(=O)CCC2` (configuration not stated) gave Casp1 inh -15%, ALOX15 inhib inconclusive, ERK AVP inh 32µM*, Casp7 inh -22% and Tau filament bind inconclusive.
Screening NC(=O)c1c(NC(=O)CSc2nnc(-c3ccco3)n2-c2ccccc2)sc2c1CCC2 returned Casp1 inh -5%, ALOX15 inhib 25µM*, ERK AVP inh -11%, Casp7 inh -23% and Tau filament bind 22%.
For CN1CCN(c2ccnc(-c3ccoc3)n2)CC1 the results were Casp1 inh -1%, ALOX15 inhib 16µM*, ERK AVP inh -11%, Casp7 inh -5% and Tau filament bind -11%.
`CC(C)C12CC[C@@]3(CC[C@H]4[C@@](C)(CCC[C@]4(C)C(=O)O)[C@@H]3C1)[C@@H](CN)C2` gave Casp1 inh 2%[11.5 µM], ALOX15 inhib 12%[11.4 µM], ERK AVP inh 5%[11.5 µM], Casp7 inh -2%[11.5 µM] and Tau filament bind 16%[11.4 µM].
`O=C(/C=C/c1ccccc1)OC1CC(O)C2(O)C=CO[C@@H](OC3OC(CO)C(O)C(O)C3O)C12` (some centres not stated) gave Casp1 inh 2%, ALOX15 inhib 18%, ERK AVP inh -8% and Casp7 inh 1%.
For Cc1ccc(NC(=O)CC2Nc3ccccc3NC2=O)cc1Cl (configuration not stated) the results were Casp1 inh inconclusive, ALOX15 inhib -26%, ERK AVP inh 10%, Casp7 inh -29% and Tau filament bind 20µM*.
For C=CC(C)(O)CC/C=C(\C)CCC=C(C)C (configuration not stated) the results were Casp1 inh 3%, ALOX15 inhib 13µM*, ERK AVP inh 12% and Casp7 inh -1%.
